Only some compounds are listed: those with a hit (about 13% of all), similar ones and a draw of the others.
ALDH1A1 block: qHTS Assay for Inhibitors of Aldehyde Dehydrogenase 1 (ALDH1A1); 7.3% of 220,000 active; Purified ALDH1A1, NADH fluorescence, propionaldehyde substrate; Aldehyde dehydrogenase 1A1 (Homo sapiens), P00352; AID 1030, 2008; Potency, µM (highest dose often 75.3 µM), for inactives: top-dose activity, negative = inhibition, usual class: inhibitors; active = well fitted inhibition curve with a large enough effect, not every such curve was filed as active; inconclusive = small, poorly fitted or top-dose-only effect, or another doubt; inactive = no such curve, though single readings can be large or run the other way;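 note: potency is the fitted concentration of half-maximal effect; plate controls were no enzyme wells and a reference inhibitor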
KDM4E inh: qHTS Assay for Inhibitors of Human Jumonji Domain Containing 2E (JMJD2E). JMJD2E catalytic domain, FDH-coupled NADH fluorescence (FDH is formaldehyde dehydrogenase). 1.6% of 230,000 active. Potency, µM (series often up to 57.1 µM), for inactives: at the top dose activity change, negative = inhibition, actives largely listed as inhibitors; active = well fitted inhibition curve with a large enough effect, not every such curve was filed as active; inconclusive = small, poorly fitted or top-dose-only effect, or another doubt; inactive = no such curve, though single readings can be large or run the other way;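 note: potency is the fitted concentration of half-maximal effect; 0% = wells with enzyme and -100% = buffer wells without enzyme; nearly all actives have a fitted effect of over 50% in size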
Target sequence (B2RXH2 1-337 limits assumed): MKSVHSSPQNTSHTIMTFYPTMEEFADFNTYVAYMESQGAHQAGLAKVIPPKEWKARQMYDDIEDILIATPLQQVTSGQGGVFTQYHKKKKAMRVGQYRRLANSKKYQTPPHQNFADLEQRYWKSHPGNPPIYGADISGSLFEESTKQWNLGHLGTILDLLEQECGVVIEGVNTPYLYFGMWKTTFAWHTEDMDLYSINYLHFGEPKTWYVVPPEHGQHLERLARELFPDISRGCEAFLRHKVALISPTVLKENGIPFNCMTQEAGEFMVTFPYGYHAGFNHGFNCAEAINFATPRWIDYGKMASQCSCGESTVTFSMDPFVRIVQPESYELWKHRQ
Lamin A splicing: qHTS Assay for Modulators of Lamin A Splicing; HeLa LMNA splicing GFP/RFP minigene ratio, 48 h; Potency, µM (series often up to 46.1 µM), without a hit: at the highest dose ratio change, negative = inhibition, usual class: inhibitors; 0.01% of 200,000 active; AID 1487, 2009; active = well fitted inhibition curve with a large enough effect in the signal ratio, with a control signal flat, not every such curve was filed as active; inconclusive = small, poorly fitted or top-dose-only effect, or effect the other way, or a change in a side signal; the % refers to the signal ratio; note: potency is the fitted concentration of half-maximal effect; % is set by controls: 0 for no effect and ±100 for the full control effect
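S3 HeLa stable clones carrying a lamin A-EGFP splicing minigene plus DsRed2 were seeded at 600 cells/well in Opti-MEM with 2% FBS, pin-dosed and incubated 48 h at 37°C. Acumen cytometry (488 nm) gave the GFP/RFP total-intensity ratio.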
miR-21 act: qHTS Assay for Modulators of miRNAs and/orActivators of miR-21 | Potency, µM (highest dose often 38.3 µM), without a hit: at the highest dose activity change, positive = activation, hits mostly activators | HeLa miR-21 FLuc reporter, luciferase, 48 h | AID 2288, 2010 | 340,000 tested, under 10 active;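 note: % of control where 0% means no effect; miR-21 action dims this reporter so a rising signal means less miR-21 action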
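HeLa miR-21-FLuc reporter line, endogenous miR-21; 2000 cells/well in DMEM/10% FBS; compound titration up to ~40uM final, 48 h, 37 degree Celsius; luciferase detection reagent, 15 min lysis, CCD luminescence.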
Sfp PPTase inh: qHTS Assay for Inhibitors of Bacillus subtilis Sfp phosphopantetheinyl transferase (PPTase). 4'-phosphopantetheinyl transferase ffp (Bacillus subtilis), Q9F4F7. Biochemical Sfp PPTase activity, qHTS. Potency, µM, inactives show largest response in the series, negative = inhibition, hits mostly inhibitors. 3.5% of 310,000 active;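 note: the enzyme is Sfp with the accession as filed and its product quenches rhodamine fluorescence; potency is the fitted concentration of half-maximal effect; 0% = enzyme reaction without inhibitor and -100% = no enzyme wells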
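Buffer: 50 mM Hepes-Na pH 7.6, 10 mM MgCl2, 0.01% Nonidet P-40, 0.01% BSA. Enzyme 15 nM, pre-exposed to compound 15 min; substrates then added and fluorescence change tracked over 30 min.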
G9a block: qHTS Assay for Inhibitors of Histone Lysine Methyltransferase G9a | Histone-lysine N-methyltransferase EHMT2 (Homo sapiens), Q96KQ7 | G9a H3K9 monomethylation, AlphaScreen, 2 h | Potency, µM (series often up to 102 µM), without a hit: at the top dose activity, negative = inhibition, actives largely listed as inhibitors | 8.8% of 350,000 active | AID 504332, 2011; note: potency is the fitted concentration of half-maximal effect; % is set by controls: 0 for no effect and ±100 for the full control effect; nearly all actives have a fitted effect of over 75% in size
Target sequence (Q96KQ7 913-1193 limits assumed): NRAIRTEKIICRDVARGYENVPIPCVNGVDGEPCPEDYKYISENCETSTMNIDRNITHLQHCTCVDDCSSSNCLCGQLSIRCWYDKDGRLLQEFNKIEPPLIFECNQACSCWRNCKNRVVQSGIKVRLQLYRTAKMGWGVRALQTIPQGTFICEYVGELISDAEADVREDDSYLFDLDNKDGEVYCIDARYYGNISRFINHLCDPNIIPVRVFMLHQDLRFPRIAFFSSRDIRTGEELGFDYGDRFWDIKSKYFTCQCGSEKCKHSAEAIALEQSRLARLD
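AlphaScreen read-out: biotin-H3K9 peptide (500 nM) methylation by 20 nM enzyme with 20 uM SAM, 2 h at room temperature after 15 min compound preincubation; anti-monomethyl H3K9 antibody plus donor/acceptor beads, 10 min dark.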
* hit, by the source's call; ? = inconclusive; . = no result shown; ! = a repeat was not active; [ ] = remark or other dose. Unless noted, calls come from the whole dose curve; as a rule, active = well fitted curve in the direction sought with a large enough effect; inconclusive = small, poorly fitted or top-dose-only effect, or another doubt; inactive = no such curve, though single readings can be large; an effect the other way counts as inactive or inconclusive.

SMILES | ALDH1A1 block | KDM4E inh | Lamin A splicing | miR-21 act | Sfp PPTase inh | G9a block
CCOc1ccc(-n2c(Cc3cc(=O)[nH]c(=O)[nH]3)nnc2SCC(=O)OC)cc1 | -13% | -4% | 2% | -2% | 17% | ?
Cc1c(-c2cc(Br)ccc2O)nc2cc3c(cc2c1C)OCO3 | . | . | . | -32% | 8% | 45µM*
COc1ccc(CCN(C)Cc2c(O)ccc3ccccc23)cc1OC | . | . | . | -12% | 7% | 8.9µM*
COC(=O)c1ccc(C(NC(=O)OCc2ccccc2)/C(C)=C/[C@@H](C)C(=O)N2CCN(C)CC2)cc1 (stereo not given in full) | ? | -4% | . | . | 14% | .
O=C(NC(=S)N1CCN(C(c2ccccc2)c2ccccc2)CC1)c1ccc(S(=O)(=O)N2CCOCC2)cc1 | 2% | 8% | -6% | -2% | 20% | -4%[59 µM]
CCN(CC)C(=O)C1CCN(c2ncnc3c2cnn3-c2ccc(C)cc2C)CC1 | 10µM* | -9% | -2% | -5% | 56µM* | -17%[59 µM]
Cc1nn(-c2ccccc2)c(C)c1C(=O)OCC(=O)Nc1ccccc1 | . | . | . | . | . | -22%[59 µM]
Cc1ccc(N2C(=O)C(CC(=O)Nc3ccc(F)cc3)N(CCC3=CCCCC3)C2=O)cc1 (stereo not given) | . | . | . | 16% | . | 13%[59 µM]
CC1CC2C3CCC4=CC(=O)C=C[C@]4(C)[C@@]3(Cl)C(O)C[C@]2(C)C1(OC(=O)c1ccco1)C(=O)CCl (stereo not given in full) | -1% | 0% | . | . | 3% | -4%[2.33 µM]
O=C(CSc1nnc(NC(=O)c2ccccc2Cl)s1)Nc1ccc2c(c1)oc1ccccc12 | 18µM* | 15% | ? | -45% | -28% | ?
CCOc1ccc(C2c3c(oc4cc(C)c(C)cc4c3=O)C(=O)N2c2ccccn2)cc1 (stereo not given) | . | . | . | -1% | . | 1%[59 µM]
Cc1ccc(S(=O)(=O)N2CCN(C(=O)CC(C)n3cncn3)CC2)cc1C (stereo not given) | . | . | . | 2% | 16% | 2%[59 µM]
CCOc1ccc(NC(=O)CSc2nnc(-c3ccccc3Cl)n2Cc2ccco2)cc1 | 14µM* | -10% | ? | 6% | -2% | ?
C[n+]1ccccc1/C=C/c1ccc(F)c(F)c1 | . | . | . | 1% | 4% | 17%[0.501 µM]
Cc1cccc(CNC(=O)c2ccc(C)c(-n3c(C)nc4cccnc43)c2)c1 | . | . | . | -2% | . | -28%[59 µM]
Cc1cc(C)cc(NC(=O)c2sc3nc4n(c(=O)c3c2C)N=C(c2ccccc2)CS4)c1 | . | . | ? | -9% | . | 9%[59 µM]
O=C(CNC1CCCC1)Nc1ccc(N2CCCCCC2)cc1 | 20µM* | 8.9µM* | ? | -4% | ? | 5.6µM*
CN(C(=O)NC(=O)C1=C(N2CCOCC2)/C(=C/c2ccccc2)CC1)S(C)(=O)=O | ? | ? | 5% | -23% | -1% | ?
CC(=O)N[C@@H](CS)C(=O)O | 2% | 25µM*! | ? | 6% | 35µM*! | ?
COc1ccc(OC)c(NC(=O)/C=C/c2ccc(S(=O)(=O)N3CCOCC3)cc2)c1 | . | . | . | . | . | 50µM*
Cc1ccc(NC(=O)[C@H](Cc2ccccc2)NC(=O)[C@@H]2Cc3ccccc3CN2)c(C)c1 | . | . | . | -8% | 17% | 35µM*
COc1ccc(NS(=O)(=O)c2ccc(F)c(F)c2F)cc1S(=O)(=O)N1CCOCC1 | . | . | . | . | . | 12%[12.7 µM]
CCCC(=O)Nc1nc(C)c(-c2csc(Nc3cc(OC)ccc3OC)n2)s1 | ? | ? | ? | -2% | -19% | ?
CCCN(CCC)S(=O)(=O)c1ccc(C(=O)N2CCn3c4c(c5cc(C)ccc53)CCCC42)cc1 (stereo not given) | . | . | . | 0% | . | ?
CCc1ccc(N=C2NC(=O)/C(=C/c3cc(OC)c(O)c(OC)c3)S2)cc1 | . | . | . | -10% | -11% | ?
SMILES | ALDH1A1 block | KDM4E inh | Lamin A splicing | miR-21 act | Sfp PPTase inh | G9a block
COc1ccc(N=N/C(=C\O)C(=O)c2cccs2)cc1 | 14µM* | -6% | -22%[46 µM] | 21% | -10% | 20µM*
S=C1SCN(CC2CC2)CN1CC1CC1 | . | 18% | . | 12% | 35µM* | -27%
O=c1c(N2CCc3ccccc3C2)csc2ccc(Cl)cc12 | . | . | -25%[46 µM] | -13% | . | -3%[59 µM]
Oc1ccc(/C=N/Nc2nn3cnnc3c3ccccc23)cc1 | . | -18% | . | -11% | 56µM* | .
COc1ccc(-c2oc3ccc(N4CCOCC4)cc3c2/C=C/c2ccc(OC)c(OC)c2)cc1 | . | . | . | -13% | -23% | 50µM*
Cn1nnc(NC(=O)c2ccccc2)n1 | 8% | 3% | -9% | -9% | 11% | 16%[59 µM]
O=C(COC(=O)CC1CC2CCC1C2)NC(=O)NCc1ccco1 (stereo not given) | 14µM* | 1% | 5% | 0% | ? | ?
C=CCC(Nc1ccc(OC)cc1)C(=O)OCC (stereo not given) | 6% | 10% | . | . | 4% | .
CC1CC(C)CN(c2oc(Cc3ccccc3)nc2C#N)C1 (stereo not given) | -9% | 10% | ? | -17% | -1% | 11µM*
CC(C)(Sc1ccc(CCN(CCCCC2CCCCC2)C(=O)NC2CCCCC2)cc1)C(=O)O | -13% | -11% | ? | . | 26% | 79µM*
CCc1nc(-c2cc(S(=O)(=O)N3CCN(c4ccccc4F)CC3)ccc2OC)no1 | . | . | . | -1% | . | 6%[59 µM]
O=C(O)c1cccc(-n2cccc2C=C2C(=O)c3ccccc3C2=O)c1 | ? | -11% | . | -29% | -13% | 50µM*
CCN1CCN(c2cc(C)c3cc(NC(=O)/C=C/c4cccc(Cl)c4)ccc3n2)CC1 | . | . | . | 61% | . | 11µM*
O=C(CN1CCN(S(=O)(=O)c2ccc(Br)cc2)CC1)Nc1ccc(F)cc1 | 32µM* | -6% | -9% | 13% | 20% | ?
O=C(Nc1cccc([N+](=O)[O-])c1)c1ccc2ccccc2c1O | 15% | 6% | ? | -38% | 7% | 16µM*
CCOc1ccc(NC(=O)C(c2ccccn2)N(C(=O)CCl)c2ccc(OC)cc2)cc1 (stereo not given) | -7% | -5% | 2% | -34% | 14µM* | 2µM*

Source: PubChem (National Center for Advancing Translational Sciences (NCATS))
